From PubChem BioAssay (NCATS)
Results filed as inconclusive are left out. Calls of active or inactive are those of the source. Calls come from the whole dose curve; as a rule, active = well fitted curve in the direction sought with a large enough effect; inconclusive = small, poorly fitted or top-dose-only effect, or another doubt; inactive = no such curve, though single readings can be large; an effect the other way counts as inactive or inconclusive.

How the values were obtained:
[1] = qHTS of pediatric cancer cell lines to identify multiple opportunities for drug repurposing: Primary screen for NB1643 cells (AID 1347099); note: nearly all actives have a fitted effect of over 50% in size; note: potency is the fitted concentration of half-maximal effect
Procedure, shortened: (§1)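 Cells plated at 500-1,000/well in growth medium, compounds added after 5 h. MIPE tested at 11 points (from 0.78 nM), NPC at 8 points (from 0.59 nM). CellTiter-Glo luminescence after 48 h; concentration-response curves from primary screen.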

[2] = qHTS of pediatric cancer cell lines to identify multiple opportunities for drug repurposing: Primary screen for LAN-5 cells (AID 1347100); note: potency is the fitted concentration of half-maximal effect
Procedure, shortened: (§2)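 Cells (500-1,000/well) rested 5 h, then received compounds for 48 h; metabolically active cells were measured by CellTiter-Glo luminescence. Final concentrations spanned up to 46 µM (MIPE, 11-point) or 0.59 nM-46 µM (NPC, 8-point) in primary screens, 11-point in follow-ups.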

[3] = qHTS of pediatric cancer cell lines to identify multiple opportunities for drug repurposing: Primary screen for BT-12 cells (AID 1347101); note: nearly all actives have a fitted effect of over 25% in size; note: potency is the fitted concentration of half-maximal effect
Procedure, shortened: as §2

[4] = qHTS of pediatric cancer cell lines to identify multiple opportunities for drug repurposing: Primary screen for control Hh wild type fibroblast cells (AID 1347106); note: nearly all actives have a fitted effect of over 55% in size; note: potency is the fitted concentration of half-maximal effect
Procedure, shortened: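 Viability after 48 h compound treatment at 37C, 500-1,000 cells/well, read as ATP luminescence with CellTiter-Glo. Primary screens used 11-point (MIPE, 0.78 nM-46 µM) or 8-point (NPC, 0.59 nM-46 µM) final concentrations; follow-up screens used 11-point dilutions.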

[5] = qHTS of pediatric cancer cell lines to identify multiple opportunities for drug repurposing: Primary screen for Rh30 cells (AID 1347107); note: series mostly up to about 46 µM; nearly all actives have a fitted effect of over 75% in size
Procedure, shortened: as §2

[6] = qHTS of pediatric cancer cell lines to identify multiple opportunities for drug repurposing: Primary screen for Rh41 cells (AID 1347108); note: nearly all actives have a fitted effect of over 70% in size; note: potency is the fitted concentration of half-maximal effect
Procedure, shortened: as §1

[7] = qHTS of pediatric cancer cell lines to identify multiple opportunities for drug repurposing: Confirmatory screen for NB1643 cells (AID 1347109); note: potency is the fitted concentration of half-maximal effect; nearly all actives have a fitted effect of over 45% in size
Procedure, shortened: as §2

[8] = qHTS of pediatric cancer cell lines to identify multiple opportunities for drug repurposing: Confirmatory screen for A673 cells (AID 1347110);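 note: cells exposed to compound for 48 h before the viability read; nearly all actives have a fitted effect of over 65% in size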; note: potency is the fitted concentration of half-maximal effect
Procedure, shortened: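 Concentration-response curves came straight from titrations: 11 points (0.78 nM to 46 µM) for MIPE and several concentrations (0.59 nM to 46 µM) for NPC in primary, 11 points in follow-up. Readout: ATP luminescence at 48 h.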

[9] = qHTS of pediatric cancer cell lines to identify multiple opportunities for drug repurposing: Confirmatory screen for SK-N-MC cells (AID 1347111);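 note: potency is the fitted concentration of half-maximal effect; cells exposed to compound for 48 h before the readout; nearly all actives have a fitted effect of over 70% in size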
Procedure, shortened: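 Seed 500-1,000 cells/well; rest 5 h at 37 degrees C. Pin-transfer compounds, 11-point titration. Incubate 48 h. Add CellTiter-Glo, 15 min RT, read luminescence.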

[10] = qHTS of pediatric cancer cell lines to identify multiple opportunities for drug repurposing: Confirmatory screen for DAOY cells (AID 1347114); note: nearly all actives have a fitted effect of over 65% in size; note: potency is the fitted concentration of half-maximal effect
Procedure, shortened: (§3)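 Viability measured as metabolically active cells via CellTiter-Glo luminescence following 48 hours of compound exposure, 11-point dilutions in confirmatory testing. 500-1,000 cells/well plated 5 hours before dosing; controls were DMSO and 2.3 µM bortezomib.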

[11] = qHTS of pediatric cancer cell lines to identify multiple opportunities for drug repurposing: Confirmatory screen for NB-EBc1 cells (AID 1347115);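 note: cells exposed to compound for 48 h before the viability read; nearly all actives have a fitted effect of over 45% in size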; note: potency is the fitted concentration of half-maximal effect
Procedure, shortened: as §2

[12] = qHTS of pediatric cancer cell lines to identify multiple opportunities for drug repurposing: Confirmatory screen for BT-37 cells (AID 1347117); note: potency is the fitted concentration of half-maximal effect; nearly all actives have a fitted effect of over 55% in size
Procedure, shortened: as §2

[13] = qHTS of pediatric cancer cell lines to identify multiple opportunities for drug repurposing: Confirmatory screen for TC32 cells (AID 1347118);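 note: potency is the fitted concentration of half-maximal effect; cells exposed to compound for 48 h before the read; nearly all actives have a fitted effect of over 65% in size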
Procedure, shortened: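 Luminescent ATP read-out (CellTiter-Glo) of metabolically active TC32 cells after 48 h exposure. Concentration-response curves came from 11-point (MIPE, 0.78 nM–46 µM) or 8-point (NPC, 0.59 nM–46 µM) primary titrations; follow-up used 11 points.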

[14] = qHTS of pediatric cancer cell lines to identify multiple opportunities for drug repurposing: Primary screen for Rh18 cells (AID 1347102); note: nearly all actives have a fitted effect of over 65% in size; note: potency is the fitted concentration of half-maximal effect
Procedure, shortened: as §2

[15] = qHTS of pediatric cancer cell lines to identify multiple opportunities for drug repurposing: Primary screen for OHS-50 cells (AID 1347103); note: nearly all actives have a fitted effect of over 40% in size; note: potency is the fitted concentration of half-maximal effect
Procedure, shortened: as §2

[16] = qHTS of pediatric cancer cell lines to identify multiple opportunities for drug repurposing: Primary screen for RD cells (AID 1347104); note: nearly all actives have a fitted effect of over 55% in size; note: potency is the fitted concentration of half-maximal effect
Procedure, shortened: as §1

[17] = qHTS of pediatric cancer cell lines to identify multiple opportunities for drug repurposing: Primary screen for MG 63 (6-TG R) cells (AID 1347105); note: nearly all actives have a fitted effect of over 50% in size; note: potency is the fitted concentration of half-maximal effect
Procedure, shortened: as §1

[18] = qHTS of pediatric cancer cell lines to identify multiple opportunities for drug repurposing: Confirmatory screen for LAN-5 cells (AID 1347113)
Procedure, shortened: as §2

[19] = qHTS of pediatric cancer cell lines to identify multiple opportunities for drug repurposing: Confirmatory screen for BT-12 cells (AID 1347112); note: nearly all actives have a fitted effect of over 55% in size
Procedure, shortened: as §2

[20] = qHTS of pediatric cancer cell lines to identify multiple opportunities for drug repurposing: Confirmatory screen for SJ-GBM2 cells (AID 1347116); note: nearly all actives have a fitted effect of over 60% in size
Procedure, shortened: as §3

Measured: Potency

CSc1cccc(Nc2ncc3cc(-c4c(Cl)cccc4Cl)c(=O)n(C)c3n2)c1
inactive: [3] | [4] | [5]
active: [1] 209 nM | [2] 372 nM | [6] 743 nM | [7] 2930 nM | [8] 2080 nM | [9] 2610 nM | [10] 1170 nM | [11] 2080 nM | [12] 4140 nM | [13] 2930 nM

COc1cc(Nc2nc3ccccc3nc2NS(=O)(=O)c2ccc(NC(=O)c3ccc(C)c(OC)c3)cc2)cc(OC)c1
inactive: [1] | [2] | [14]

C[C@]12C=CC(=O)C=C1CC[C@@H]1[C@@H]2[C@@H](O)C[C@@]2(C)[C@@H]1CC[C@]2(O)C(=O)CO
active: [2] 23500 nM
inactive: [1] | [14] | [15] | [16] | [17] | [4] | [5]

N#CC(c1ccc(Cl)cc1)c1c(Cl)cc(-n2ncc(=O)[nH]c2=O)cc1Cl (centres undefined)
active: [1] 18700 nM | [2] 7430 nM | [3] 21700 nM | [15] 15300 nM | [17] 14800 nM
inactive: [4]

O=C(O)C1=CC(O)C(O)[C@H](O)C1 (some centres undefined)
inactive: [1] | [2] | [14] | [15] | [16] | [17] | [4] | [5] | [6]

Nc1ncnc2c1ncn2[C@@H]1O[C@H](CO)[C@@H](O)[C@@H]1O
active: [1] 833 nM | [2] 1480 nM | [14] 1870 nM | [15] 3850 nM | [16] 1660 nM | [17] 3720 nM | [6] 2350 nM | [7] 14700 nM | [9] 8270 nM | [18] 13100 nM | [12] 14700 nM | [13] 7370 nM
inactive: [4] | [8] | [10]

Cn1c(=O)c(-c2c(Cl)cccc2Cl)cc2cnc(Nc3cccc(C(=O)O)c3)nc21
inactive: [1] | [2] | [3] | [16] | [4] | [5] | [6]

CN1CCc2c(n(Cc3ccc(C(=O)NO)cc3)c3ccccc23)C1
active: [1] 11800 nM | [2] 16600 nM | [14] 18700 nM | [15] 21700 nM | [16] 18700 nM | [6] 11800 nM
inactive: [4] | [5]

COc1cc2ncnc(Nc3cc(Br)c(O)c(Br)c3)c2cc1OC
active: [1] 1320 nM | [2] 16600 nM | [15] 27300 nM | [16] 935 nM
inactive: [14] | [4] | [5] | [19] | [11] | [20]

Cc1ccc(NC(=O)c2cccc(N(C)C)c2)cc1NC(=O)c1ccc(O)cc1
inactive: [14] | [15] | [4]
active: [1] 332 nM | [2] 2960 nM | [16] 2640 nM | [6] 2960 nM

C[C@@]1(C(=O)Nc2ccc(F)nc2)CCCN1c1nc(Nc2cc(C3CC3)[nH]n2)c2cccn2n1
active: [1] 93.5 nM | [2] 26.4 nM | [14] 16600 nM | [15] 968 nM | [17] 11800 nM | [4] 20900 nM | [6] 74.3 nM | [7] 293 nM | [8] 465 nM | [18] 147 nM | [11] 1470 nM | [12] 2930 nM | [13] 233 nM
